Screens from PubChem BioAssay.
Rows were chosen to be rich in hits. Some 2.1% of all compounds tested hit in one or more screens of this group.
Rce1 inh = yeast Rce1p protease inhibitors, primary screen, biochemical, fluorescence, cell-free homogeneous | calls only | yeast membranes, quenched prenylated peptide cleavage fluorescence | 290,000 compounds, 0.27% hits | CAAX prenyl protease 2 (Saccharomyces cerevisiae (strain ATCC 204508 / S288c)), Q03530;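 active = fall in fluorescence gain of 50% or more versus controls, with final raw signal at or below 3038400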
Target sequence (Q03530 whole entry, looked up): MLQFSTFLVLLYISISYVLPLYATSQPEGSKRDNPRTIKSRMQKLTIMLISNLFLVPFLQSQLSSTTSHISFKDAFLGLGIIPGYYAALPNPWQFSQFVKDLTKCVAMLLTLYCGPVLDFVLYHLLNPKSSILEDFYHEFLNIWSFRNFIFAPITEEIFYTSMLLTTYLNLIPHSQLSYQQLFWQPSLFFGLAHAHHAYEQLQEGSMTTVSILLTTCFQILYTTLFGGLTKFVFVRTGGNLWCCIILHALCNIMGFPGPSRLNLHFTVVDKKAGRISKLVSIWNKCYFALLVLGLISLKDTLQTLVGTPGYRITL
ADAM10 inh = human ADAM10 inhibitors, primary screen, biochemical, QFRET, HTS; 370,000 compounds, 0.62% hits; Disintegrin and metalloproteinase domain-containing protein 10 (Homo sapiens), O14672; inhibition, % at 7 µM; recombinant ADAM10, EDANS/DABCYL FRET peptide cleavage, 3 h;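 active = inhibition above a per-campaign cutoff equal to the mean of compounds falling between control-based bounds plus 3 SD, cut at about 20% in these data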
PLCb3 inh = human PLC-beta3 inhibitors, primary screen, biochemical, fluorescence. 1-phosphatidylinositol 4,5-bisphosphate phosphodiesterase beta-3 (Homo sapiens), Q01970. Purified PLC-beta3, fluorogenic substrate. inhibition, % at 12.2 µM. 370,000 compounds, 0.18% hits
PLC-gamma1 inh = PLC-gamma1 enzyme inhibitors, primary screen, biochemical, fluorescence, purified enzyme | 1-phosphatidylinositol 4,5-bisphosphate phosphodiesterase gamma-1 (Homo sapiens), P19174 | fluorogenic substrate | inhibition, % at 12.2 µM | 370,000 compounds, 0.84% hits | AID 720700, 2013; in the data active = inhibition above about 9.5%
ADAM17 inh = ADAM17 inhibitors, primary screen, biochemical, QFRET | Disintegrin and metalloproteinase domain-containing protein 17 (Homo sapiens), P78536 | recombinant ADAM17, EDANS/DABCYL FRET peptide cleavage | inhibition, % at 6.95 µM | 370,000 compounds, 0.83% hits;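 active = inhibition above the mean of compounds lying between control limits plus 3 SD, set per campaign, cut at about 8.5% in these data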
ADAM10 counter = ADAM10 inhibitors, counter-screen for ADAM17 exosite inhibitor project, biochemical, FRET, human ADAM10; inhibition, % at 6.95 µM; shares compounds with ADAM17 inh; 2,900 compounds, 47% hits; AID 743256, 2014; recombinant ADAM10, EDANS/DABCYL FRET peptide cleavage, 3 h;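 active = mean inhibition over the triplicate runs exceeds the activity threshold set in the earlier primary screen, cut at about 20% in these data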
ADAM17 confirm = ADAM17 inhibitors, hit retest, confirmation, biochemical, QFRET peptide cleavage; shares compounds with ADAM17 inh; recombinant ADAM17, EDANS/DABCYL QFRET peptide cleavage; inhibition, % at 6.95 µM; 2,900 compounds, 65% hits;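 active = mean inhibition across replicates above the hit cutoff set in the primary screen, cut at about 8.5% in these data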
PLCg1 ctr = PLC-gamma1 enzyme inhibitors, counter-screen for PLC-beta3 inhibitor project, biochemical, fluorescence; inhibition, % at 12.3 µM; purified PLC-gamma1, fluorogenic substrate; AID 743258, 2014; 3,300 compounds, 3.1% hits; shares compounds with PLC-gamma1 inh; in the data active = inhibition above about 9.5%
PLCb3 confirm = PLC-beta3 inhibitor confirmation, biochemical, fluorescence, purified enzyme | shares compounds with PLC-gamma1 inh | fluorogenic substrate fluorescence | inhibition, % at 12.3 µM | 3,300 compounds, 1% hits | AID 743261, 2014
Of the large screens only hits and unclear results are named; the others gave an inactive call (follow-up assays come after a bar, where shown). Rule as the data show it, unless noted: active = inhibition above about 11%; inactive = the rest.

CCOc1cc(C(=O)N2CCC(CC3CC(c4ccccc4)=NO3)(C(=O)NCc3ccc(OC)cc3)CC2)cc(OCC)c1OCC (stereo unspecified)	none
CNC(=O)C1CC(=O)N/C(=N/N=C(\C)c2cccs2)S1 (stereo unspecified)	PLCb3 inh 11, ADAM17 inh 10 | ADAM10 counter inactive | ADAM17 confirm 14 | PLCg1 ctr inactive | PLCb3 confirm inactive
NC1=NC2(CCC(c3ccccc3)CC2)n2c(nc3ccccc32)N1 (stereo unspecified)	PLCb3 inh 14, PLC-gamma1 inh 18, ADAM17 inh 9.0 | ADAM10 counter inactive | ADAM17 confirm inactive | PLCg1 ctr inactive | PLCb3 confirm inactive
CCc1ccc(/C=C/C(=O)c2cc(Br)ccc(=O)c2O)cc1	none
CC1CCN(N=Nc2nc3c([nH]2)c(=O)n(C)c(=O)n3C)CC1	PLC-gamma1 inh 9.9, ADAM17 inh 17 (no result: Rce1 inh) | ADAM10 counter inactive | ADAM17 confirm 9.3 | PLCg1 ctr inactive | PLCb3 confirm inactive
COC(=O)[C@]12C[C@H](CC(=O)N3CCN(C(=O)C4CC4)CC3)C(=O)N(Cc3cccc4ccccc34)C1=C[C@H](COCc1ccccc1)O[C@@H]2C	PLC-gamma1 inh 14, ADAM17 inh 10.0 (no result: Rce1 inh) | ADAM10 counter 24 | ADAM17 confirm 20 | PLCg1 ctr inactive | PLCb3 confirm inactive
Cc1nc2cc(NCc3ccccc3O)ccc2n1Cc1ccccc1	none
CCCCC[C@@H]1C=C(C(=O)O)[C@H](c2cccc(C)c2)N1S(=O)(=O)c1ccc(C)cc1	none (no result: Rce1 inh)
CN(C)S(=O)(=O)c1cc(NC(=O)COC(=O)CCc2ccccc2)ccc1Cl	none
O=C(COC(=O)/C=C/c1ccccc1)NCc1ccc(Cl)cc1	none
Oc1ccc(C[C@H]2CNCCN2CCC23CC4CC(CC(C4)C2)C3)cc1	PLCb3 inh 11, PLC-gamma1 inh 9.8, ADAM17 inh 11 | ADAM10 counter inactive | ADAM17 confirm inactive | PLCg1 ctr inactive | PLCb3 confirm inactive
CC(C)(C)c1cc(C(=O)CCN2CCOCC2)cc(C(C)(C)C)c1O	PLC-gamma1 inh 13, ADAM17 inh 9.4 | ADAM10 counter inactive | ADAM17 confirm inactive | PLCg1 ctr inactive | PLCb3 confirm inactive
CS(=O)(=O)N1CCN(c2ccc(NC(=O)C(c3ccccc3)c3ccccc3)cc2)CC1	PLC-gamma1 inh 9.6, ADAM17 inh 13 | ADAM10 counter inactive | ADAM17 confirm inactive | PLCg1 ctr inactive | PLCb3 confirm inactive
CC(=O)NC(c1cccc(F)c1)c1nc(/C=C/c2ccccc2)cs1 (stereo unspecified)	PLC-gamma1 inh 10, ADAM17 inh 11 (no result: Rce1 inh) | ADAM10 counter inactive | ADAM17 confirm inactive | PLCg1 ctr inactive | PLCb3 confirm inactive
CCOC(=O)N(C)C[C@H]1OCc2cnnn2CCCC(=O)N([C@H](C)CO)C[C@@H]1C	none (no result: Rce1 inh)
CC(C)(C)S(=O)(=O)/C(C#N)=C/c1cccn1S(=O)(=O)c1ccccc1	PLC-gamma1 inh 16, ADAM17 inh 9.4 (no result: Rce1 inh) | ADAM10 counter 24 | ADAM17 confirm 12 | PLCg1 ctr inactive | PLCb3 confirm inactive
N#Cc1ccccc1CSc1ccccn1	PLCb3 inh 11, ADAM17 inh 9.1 | ADAM10 counter inactive | ADAM17 confirm inactive | PLCg1 ctr inactive | PLCb3 confirm inactive
Cc1cccc(N2CCN(C(=O)c3ccc4ncsc4c3)CC2)c1C	PLC-gamma1 inh 12, ADAM17 inh 8.9 (no result: Rce1 inh) | ADAM10 counter inactive | ADAM17 confirm inactive | PLCg1 ctr inactive | PLCb3 confirm inactive
COC(=O)[C@]12C[C@H](CC(=O)NCCCCc3ccccc3)C(=O)N(Cc3ccccc3)C1=C[C@H](C(C)C)O[C@@H]2C1CC1	PLC-gamma1 inh 10, ADAM17 inh 17 (no result: Rce1 inh) | ADAM10 counter 26 | ADAM17 confirm 13 | PLCg1 ctr inactive | PLCb3 confirm inactive
CC1(C(=O)Nc2ccc(Cl)c(Cl)c2)CCN1C(=O)C1CCCCC1 (stereo unspecified)	PLC-gamma1 inh 16, ADAM17 inh 10 (no result: Rce1 inh) | ADAM10 counter inactive | ADAM17 confirm 9.9 | PLCg1 ctr inactive | PLCb3 confirm inactive
C#CCn1c(S(=O)(=O)Cc2ccccc2Cl)nc(-c2ccccc2)c1-c1ccccc1	none
Cc1ccc(NC(=S)NNC(=S)Nc2cccc(C(F)(F)F)c2)cc1	none
COc1ccc(N2C(=O)c3n[nH]c(C)c3C2c2ccccc2)cc1 (stereo unspecified)	none (no result: Rce1 inh)
CCOC(=O)c1cccc(NC(=O)CN(C)S(=O)(=O)c2cc(OC)ccc2OC)c1	none (no result: Rce1 inh)
O=C(Cn1cnc2ccccc2c1=O)N1CCCCC1	none (no result: Rce1 inh)
Nc1ncnc2c1ncn2[C@@H]1O[C@H](C(=O)N(CCC2=CCCCC2)CC2CC2)[C@@H](O)[C@H]1O	none (no result: Rce1 inh)
CNc1c(C(=O)O)ccc2c1C(=O)c1ccccc1C2=O	none
CCOC(=O)c1cnc2ccc(Br)cc2c1NCC(C)O (stereo unspecified)	PLC-gamma1 inh 12, ADAM17 inh 10 (no result: Rce1 inh) | ADAM10 counter inactive | ADAM17 confirm inactive | PLCg1 ctr inactive | PLCb3 confirm inactive
COc1ccc(OC)c(NC(=O)CCC(=O)Nc2nnc(C(C)C)s2)c1	PLC-gamma1 inh 12, ADAM17 inh 12 | ADAM10 counter inactive | ADAM17 confirm inactive | PLCg1 ctr inactive | PLCb3 confirm inactive
CN(C)c1ccc(C(CNC(=O)c2ccccc2Br)c2c[nH]c3ccccc23)cc1 (stereo unspecified)	none
O=C(NC(Cc1ccccc1)C(=O)N1CCCCC1)c1ccccc1 (stereo unspecified)	PLC-gamma1 inh 13, ADAM17 inh 9.3 | ADAM10 counter inactive | ADAM17 confirm inactive | PLCg1 ctr inactive | PLCb3 confirm inactive
CC(C)CC(N)c1csc(NC(=O)Nc2ccccc2Cc2ccccc2)n1 (stereo unspecified)	none (no result: Rce1 inh)
O=C(NC1(C(F)(F)F)N=C2SCCN2C1=O)c1ccccc1 (stereo unspecified)	none
Cc1ccc(Nc2nc(Nc3ccc(C)cc3)nc(SC3=NCCS3)n2)cc1	PLC-gamma1 inh 16, ADAM17 inh 9.8 | ADAM10 counter 20 | ADAM17 confirm 12 | PLCg1 ctr inactive | PLCb3 confirm inactive
